Reference: ChEMBL document CHEMBL4513216, “Probing the Open Global Health Chemical Diversity Library for Multistage-Active Starting Points for Next-Generation Antimalarials” (ACS Infect Dis, 2020)
In all, about 69,000 compounds went through this assay and about 8,600 (12%) showed an effect of 50% or more. The full list was thinned out, with strong results kept by preference.

System: Plasmodium berghei
Experiment: Screen against P. berghei liver stage (PbLuc), transformed with Luciferase, at 10uM
Assay type: functional, HepG2
Details: tested at 10 uM

Compound | INHIBITION
CCN1C(=O)CCC12CCC(NC(=O)NCc1cccnc1)CC2 (centres undefined) | 25.8%
CCC(=O)N1CCCC1C(=O)N1CCC(Cc2ccc(F)cc2)CC1 (centres undefined) | 49.4%
CCN(Cc1cccc(C)c1)Cc1nc2c(cnn2C)c(=O)[nH]1 | 49.1%
O=C1CC(NCc2cnc(C3CCCCC3)nc2)CN1c1ccccc1 (centres undefined) | 56.5%
CN(Cc1ccccc1)C1COC2(CCN(Cc3nccs3)CC2)C1 (centres undefined) | 37%
CN(Cc1nc(CC2CC2)no1)CC1Cc2ccccc2O1 (centres undefined) | 12.6%
O=C1CC(c2cccnc2)c2c(c(C(=O)O)cn2-c2ccc(Cl)cc2)N1 (centres undefined) | 20%
CC(C)N1Cc2c(C(=O)N3CCOCC3)nn(C)c2C1 | 6.82%
CCc1ccc(S(=O)(=O)Nc2ccn(CC(=O)OC)n2)cc1 | -74%
Cc1cnn(C2CCCN(C(=O)c3cccc(Cn4ccnc4)c3)C2)c1 (centres undefined) | 42.9%
Cn1cc(C2CCCN2Cc2csc(Cc3ccccc3)n2)cn1 (centres undefined) | 35.9%
CN(C1CCCCC1)S(=O)(=O)N1CCN(Cc2ccco2)CC1 | 40%
COc1cc(C)cc(C(C(=O)O)N(C)CCN2CCCC2)c1OC (centres undefined) | 28%
CCCn1ncc(CN2CCCC(C(=O)c3ccc(Cl)cc3C)C2)c1C (centres undefined) | 73%
Cc1cc(N2CCC(Cc3ccncc3)C2)ncn1 (centres undefined) | -2.09%
COc1cccc(CNc2cccnc2-n2cccn2)c1OC | 17.3%
Cc1cc(CNC(=O)NCCCC(=O)N2CCc3ccccc32)no1 | 45.4%
COCC1(Nc2nc(C)nc3c2cnn3C)CCCC1 | 81.6%
O=C(C1CCC1)N1CCCC(c2ccnc(Nc3cnccn3)n2)C1 (centres undefined) | -14.1%
Cc1nc(-c2cccc(N3CCC(N[C@@H]4CCOC4)CC3)c2)cs1 | 44.1%
CC(C)Cc1cc(C(=O)N2CCC(C(=O)N3CCOCC3)CC2)on1 | 31.2%
CC(C)=CCN1C[C@@H](C(=O)O)C[C@H](C(=O)Nc2ccc(C)nc2)C1 | 28.5%
CN(Cc1cccnc1)C1CC2(CCN(c3ncc(F)cn3)CC2)C1 | 49.1%

Compound | INHIBITION
CC(C)NC(=O)C1CN(C(=O)Cc2ccccc2)CC12CCOCC2 (centres undefined) | 53.4%
CS(=O)(=O)N1CCCC(n2nnn(-c3ccccc3)c2=O)C1 (centres undefined) | 17.55%
Cc1ccc(CN(C)c2cc(N3CCCC3CO)ncn2)s1 (centres undefined) | -21.4%
Nc1cc(-c2c[nH]nc2C2CCCN2CCCc2ccccc2)ccn1 (centres undefined) | 17.8%
Fc1ccc(CN2CC[C@H]3O[C@@H](COCc4cccnc4)CC[C@H]32)cc1 | 39.2%
CC(=O)N1CCCN(C(=O)c2cnc(OC(C)C)c(Cl)c2)CC1 | 51.1%
Cc1c(I)cccc1C(=O)NCc1nnc[nH]1 | 51.5%
CNC(=O)[C@@H]1COC[C@H]2CN(C(=O)c3ccc(C)c(C)c3)C[C@H]21 | 51.2%
COCC(=O)Nc1ccc2c(c1)C1(CCOCC1)CN2CCF | -4.08%
c1ncn(CC2CN(Cc3csc(C4CCCC4)n3)CCO2)n1 (centres undefined) | 58.3%
c1cncc(COC[C@@H]2CCC[C@]23CNCCO3)c1 | 22.2%
Cc1cnn(C2CN(CC(O)COCc3ccc4c(c3)OCO4)C2)c1 (centres undefined) | 32.3%
Cc1ccc2nc(CNc3ccccc3C(=O)NC3CC3)cn2c1 | 7.38%
Cc1nn(C)c2nc(NC3CCNCC3)sc12 | 10.7%
Cc1ccc(C)c2c(C)c(C(=O)NCCCn3ccnn3)[nH]c12 | 47.2%
CCS(=O)(=O)NCC1Cn2nnc(-c3cccc(C)c3)c2CO1 (centres undefined) | 50.3%
O=C(C1CCN(c2snc3ccccc23)CC1)N1CCCCCC1 | 36.2%
Cc1ccccc1CNC(=O)CNc1ccc(OC2CCOC2)cc1 (centres undefined) | -6.97%
CN(C)c1ccc(C(=O)N2CCC(c3n[nH]c(C4CC4)n3)CC2)cc1 | 2.97%
NCC(CO)Cc1cccc(OC(F)(F)F)c1 (centres undefined) | -14.5%
Cn1ccnc1CN1CCCC(Cc2ccnc3ccncc23)CC1 (centres undefined) | 29.3%
Cc1cccn2c(CNC(C)CO)cnc12 (centres undefined) | 24.7%
CC[C@@H]1N(Cc2ccco2)CCC[C@]12CCC(=O)N2C | 6.27%

Compound | INHIBITION
CC(C)c1nccn1C1CCCN(C(=O)c2nccnc2N)C1 (centres undefined) | 41.5%
CCOc1ncccc1CNS(=O)(=O)N1CCOCC1 | -8.28%
COc1ccc(OCC(O)CN2CCN(c3nccs3)CC2)cc1 (centres undefined) | 8.9%
COc1ccc(C2SCC(=O)N2c2ncc(C)s2)cc1 (centres undefined) | 24.7%
Cc1cc(-c2ccc(=O)n(CCNC(=O)C3CC3)n2)c(C)o1 | -21.2%
Cc1noc(C)c1CN1CCc2ncnc(-c3ccncc3)c2CC1 | 90.1%
CC(C)[C@]1(O)CN(C(=O)CNC(N)=O)C[C@H]1C | 39.9%
CN(C)CCN1CCC2(CC1)CN(Cc1cccnc1)C(=O)CO2 | 41.2%
Fc1ccc(-c2nc(CN3CCn4c(nnc4C4CC4)C3)co2)cc1 | -21.7%
CCCc1nc(N2Cc3cnn(Cc4ccc(F)cc4)c3C2)no1 | 26.1%
CCN(CC)C(=O)CSc1ncc[nH]1 | 44.2%
Cn1nc(Cn2cccn2)c2c1CN(Cc1ccsc1)C2 | -41.8%
CN(C)CCCN(C)c1nccc(N2CCN[C@H]3CS(=O)(=O)C[C@H]32)n1 | 59.3%
CN(C)C(=O)N1CC[C@@H](O)[C@@H]1Cc1ccccc1 | -14.7%
CCC(CO)NCc1ccc(-c2ccccc2F)o1 (centres undefined) | 73.5%
N#Cc1c(Cl)nsc1NCc1cccnc1OC1CCCC1 | 85.9%
Cc1ccc(N2CC[C@@H]3[C@@H]2CCN3C(=O)c2cscn2)nn1 | 18.5%
O=C(NC1CC1)C1CCN(c2snc3ccccc23)CC1 | 37.9%
COc1cccc(CC2CN(C3CCCCC3)CCO2)c1 (centres undefined) | 36.2%
c1ccc(CO[C@H]2CC[C@H]3[C@H]2OCCN3CCN2CCCCC2)nc1 | 40.3%
O=C(CCN1CCCCO1)N1CCC(CO)(Cc2ccccc2)CC1 | -9.44%
CCn1cc(CN2C[C@@H]3CCCN3C[C@H]2CCSC)cn1 | 35.2%
CNc1cncc(C2CCCN2Cc2ccccn2)n1 (centres undefined) | 35.8%
